# Screening data (PubChem BioAssay)
# Pf apPOL block: Pf-apPOL DNA polymerase inhibition. Recombinant Pf-apPOL, molecular beacon fluorescence, 1.5 h. hit rate 0.25% among 210,000. inhibition, % at 10 µM. AID 1794808
# mHTT-CaM PPI inh: mHTT-calmodulin interaction abrogation | P42858 | AlphaScreen His-mHTT/GST-CaM binding, luminescence | inhibition, % at 15 µM | hit rate 3.6% among 190,000 | AID 1671202;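 note: 0% = both proteins with DMSO and 100% = one protein alone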
# The depositor's hits bear a star; . = no result shown. The sample as a whole holds a higher share of hits than the screen did. Cut-off read from the data, not from the text of the source: active = inhibition above about 50%; inactive = the rest.
SMILES,Pf apPOL block,mHTT-CaM PPI inh
O=C(Cn1c(=O)oc2ccccc21)Nc1nc2c(s1)COc1ccccc1-2,-4,-6
Cc1ccc(C(=O)N2CC=C(C(=O)NC(C)(C)C)CC2)cc1,-1,14
O=C(COc1ccccc1)Nc1ccn(Cc2ccccc2Cl)n1,-1,7
NC(=O)CSc1nc2ccccc2n1CCOc1ccc(Cl)cc1,2,64*
Cc1cc(I)ccc1NC(=O)CCCOc1ccc(Cl)cc1,-4,-5
Cc1ccc(NC(=O)Cn2cccc2-c2nnc(C3CC3)o2)cc1F,0,-8
CC(=O)N1CCc2ccccc2C1C(=O)N1CCN(c2cccc(Cl)c2)CC1 (centres undefined),-3,78*
CC(=O)c1cccc(N2COc3ccc(Cl)cc3C2)c1,-6,22
COc1ccc(SCC(=O)Nc2nc(-c3cccc([N+](=O)[O-])c3)cs2)cc1,-7,-15
N#CSCC(=O)N1c2ccccc2Sc2ccc(C(F)(F)F)cc21,14,3
OC[C@@H]1[C@@H](c2ccccc2)C(c2cccc(Cl)c2)=NN1c1ccccc1,-6,59*
CCOc1ccc(N=c2scc(-c3ccccc3)n2CCO)cc1,-3,35
CCNC(=O)N1CCN(c2nc(C)nc(C(C)(C)C)c2Cc2ccccc2F)CC1,-1,-4
Cc1ccc(C(=O)N2CCc3nc4cc(-c5ccccc5)[nH]n4c(=O)c3C2)cc1F,0,1
O=C(c1ccc(Cl)cc1)N1N=C(c2ccc(Cl)cc2)CC1(O)C(F)(F)F (centres undefined),-5,-2
Cc1ccc(C2=NN(C(=O)CCC(=O)O)C(c3cc4ccccc4nc3Cl)C2)cc1 (centres undefined),11,2
CCOc1cc(-c2ccc(OC)c(OC)c2)cc(=O)c2c(C)oc(C)c12,10,44
CCC1Oc2ccccc2C2CC(c3cccs3)=NN12 (centres undefined),3,75*
O=C1C(=O)N(Cc2cccnc2)C(c2ccc([N+](=O)[O-])cc2)C1=C(O)c1ccccc1 (centres undefined),-8,2
Cc1ccc(C)c(N2CCN(C(=O)C3c4ccccc4CCN3C(=O)C3CC3)CC2)c1 (centres undefined),-2,57*
N#Cc1c(C(F)(F)F)cc(-c2cccs2)nc1SCC(=O)Nc1ccc([N+](=O)[O-])cc1,64*,0
COc1cc(/C=C2\C(=O)ON=C2C)cc(Cl)c1OCc1ccc(F)cc1,7,74*
Cc1ccc(-n2nc(C)c3c2OC(N)=C(C#N)C3c2ccco2)cc1 (centres undefined),-3,60*
COc1ccccc1/C=C1\SC(=O)N(CNc2cccc(C)c2)C1=O,-1,58*
Cc1nn(Cc2c(Cl)cccc2Cl)c(C)c1NC(=O)c1cc(-c2ccco2)on1,1,2
SMILES,Pf apPOL block,mHTT-CaM PPI inh
Cc1nc(C)c(-c2ccc(SCC(=O)Nc3nc4ccccc4s3)nn2)s1,8,6
CCCC1c2cccn2CCN1C(=O)Nc1cccc(C(F)(F)F)c1 (centres undefined),-4,55*
COc1cccc(N2CCN(S(=O)(=O)c3ccc4[nH]c5c(c4c3)CCCC5)CC2)c1,-4,55*
CC(=O)Nc1cccc(N=Cc2c(C)[nH]n(-c3ccc(F)cc3)c2=O)c1,-3,5
Cn1cc(C(=O)NCCn2nc(-c3ccco3)ccc2=O)nn1,1,-5
O=C1OC(c2ccccc2)=N/C1=C/c1coc2c(Cl)cc(Cl)cc2c1=O,.,-6
COc1ccc(C2Oc3c(OC)cccc3C3CC(c4ccc(C)o4)=NN32)cc1 (centres undefined),-11,83*
COc1cc(O)c(C(CCN2CCN(c3ccccc3)CC2)c2ccc3c(c2)OCO3)c(OC)c1 (centres undefined),-2,82*
COc1ccc(CCC(C)NCc2ccccc2OC)cc1 (centres undefined),-2,-10
O=C1NN(c2ccc(F)cc2)C(=O)/C1=C/c1ccc(O)cc1,-3,6
O=C(SCc1cccc(C(F)(F)F)c1)c1ccc(Cl)c(Cl)c1,3,.
O=C(NCC1CCCO1)C1CCN(c2cncnc2N2CCOCC2)CC1 (centres undefined),-1,0
COc1ccc(-c2nnc(-c3ccc(OC)cc3)nn2)cc1,-2,1
CCN(CC)c1ccc(C=NCCc2ccccc2)c(O)c1,2,80*
COc1cc(C=C2SC(=S)N(C(C(=O)O)C(C)C)C2=O)cc(OC)c1O (centres undefined),-23,61*
CCC(Cc1ccccc1)NC(=O)c1csc2c1CCCC2 (centres undefined),-1,-15
Cc1ccc(CNC(=O)CCC2CCCN(C(=O)Nc3ccc(F)cc3)C2)cc1C (centres undefined),-1,4
Cc1ccc(C(=O)N2CCc3c(c(-c4nc(-c5ccccc5)no4)nn3C)C2)cc1F,-2,-2
COC(=O)c1ccccc1NC(=O)N1CC2CC1CC2NC(=O)c1cccs1 (centres undefined),-4,16
O=C(C=Cc1ccco1)c1ccc(O)cc1,2,6
